Test systems include SK-MEL-2 melanoma; EKVX NSCLC; SN12C renal; UO-31 renal; TK-10 renal; ACHN renal; CAKI-1 renal; A498 renal; CCRF-CEM leukemia; MOLT-4 leukemia.
Holding throughout (assay): NCI-60 one-dose screen, 48 h (100 = growth as untreated, 0 = no growth, -100 = all killed)
Holding throughout (details): 10 µM unless noted

Compounds without any hit were thinned out: in the full panel of roughly 83,000, 20% have a hit.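 Single-dose data. Exposure time 48 hours. Values below 10 considered active.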 A number with no mark means an inactive call. Active and inactive are the calls of the source.

Regarding `Oc1c(C(Nc2ccccc2Br)c2ccccc2)ccc2cccnc12` (stereo not given), the growth with SK-MEL-2 melanoma is 12.1%; in the test with EKVX NSCLC, 23.4%; in the test on SN12C renal, 24.7%; in the test with UO-31 renal, 16.8%; in the test on TK-10 renal, 30.3%; with ACHN renal it was 13.5%. For the same compound, the growth with CAKI-1 renal is 13.2%; with A498 renal, 47.7%; in the test with CCRF-CEM leukemia it was 17.3%; with MOLT-4 leukemia, 4.89% (active).

For `COc1ccc2[nH]cc(C3(c4c[nH]c5ccc(OC)cc45)C(=O)Nc4ccc(F)cc43)c2c1`, the growth in the test with SK-MEL-2 melanoma is 98.3%; with EKVX NSCLC, 37%; in the test with SN12C renal, 106%; with UO-31 renal, 62%; in the test with TK-10 renal it was 125%; in the test with ACHN renal, 86.7%. Also, the growth with CAKI-1 renal was 40.8%; with A498 renal it was 60.8%; in the test with CCRF-CEM leukemia it was 15.4%; in the test on MOLT-4 leukemia, 1.29% (active).

As for `CCCCCCCC/C=C/CCCCCCCC1=NC(C)(C)CN1c1ccccc1`, the growth is 92.6% in the test with SK-MEL-2 melanoma; 105% in the test with EKVX NSCLC; 95.5% in the test on SN12C renal; 61.7% in the test on UO-31 renal; 118% in the test on TK-10 renal; 101% in the test on ACHN renal. Moreover, the growth with CAKI-1 renal was 90.1%; in the test with A498 renal it was 105%; in the test with CCRF-CEM leukemia, 64.2%; in the test on MOLT-4 leukemia, 85.7%.

Consider `NNC(=O)CSc1nc2scc(-c3ccccc3)c2c(=O)n1-c1ccccc1`, for which the growth with SK-MEL-2 melanoma was 101%; with EKVX NSCLC, 103%; with SN12C renal, 101%; with UO-31 renal it was 76.2%; in the test with TK-10 renal it was 178%; in the test on ACHN renal, 103%. For the same compound, the growth was 106% with CAKI-1 renal, 87.4% in the test on A498 renal, 106% with CCRF-CEM leukemia and 96% in the test on MOLT-4 leukemia.

Take `C=CCN1C(=O)/C(=c2\sc3n(c2=O)C2C(NN=3)N(CC)C(=O)N2CC)c2ccccc21` (stereo not given): the growth was 46.5% with SK-MEL-2 melanoma; 37.3% in the test on EKVX NSCLC; 35.8% with SN12C renal; 48.3% in the test with UO-31 renal; 60.6% in the test on TK-10 renal; 37.6% in the test with ACHN renal. Moreover, the growth with CAKI-1 renal is 43.2%; in the test with A498 renal, 10.7%; with CCRF-CEM leukemia, 12.8%; with MOLT-4 leukemia it was 19.1%.

For the compound `O=S(=O)(Cc1ccc(Cl)cc1Cl)c1ccc(Cl)cc1`, the growth was 31.1% in the test on SK-MEL-2 melanoma; 63.4% in the test on EKVX NSCLC; 49.4% with SN12C renal; 46.2% in the test with UO-31 renal; 32.6% with TK-10 renal; 55.7% in the test with ACHN renal. Besides, the growth in the test on CAKI-1 renal is 38.1%; with A498 renal, 42.5%; in the test on CCRF-CEM leukemia, 10.8%; with MOLT-4 leukemia, 33.3%.

For `CC(C)(C)c1ccc(OC(=O)Nc2ccccc2)cc1`, the growth was 103% in the test on SK-MEL-2 melanoma; 111% in the test on EKVX NSCLC; 100% in the test with SN12C renal; 87% in the test with UO-31 renal; 98.7% with TK-10 renal; 102% with ACHN renal. In addition, the growth with CAKI-1 renal was 104%; in the test with A498 renal it was 97.7%; in the test on CCRF-CEM leukemia it was 87.1%; with MOLT-4 leukemia, 56.6%.

Consider `NC(N)=NC1CCCCC1`, for which the growth is 101% in the test on SK-MEL-2 melanoma; 93% in the test with EKVX NSCLC; 103% with SN12C renal; 84.7% in the test with UO-31 renal; 84.1% in the test with TK-10 renal; 103% with ACHN renal. Further, the growth is 93.9% with CAKI-1 renal, 98.1% with A498 renal, 90.3% with CCRF-CEM leukemia and 92.5% in the test with MOLT-4 leukemia.

In the case of `N=C(N)c1ccc(NCCNc2ccc(C(=N)N)cc2)cc1`, the growth in the test with SK-MEL-2 melanoma was 97.3%; in the test on EKVX NSCLC, 102%; in the test on SN12C renal, 46%; in the test with UO-31 renal, 87.2%; in the test on TK-10 renal, 111%; in the test on ACHN renal, 85.5%. The growth was 74.3% in the test with CAKI-1 renal, 90.2% in the test with A498 renal, -71.7% (active) in the test on CCRF-CEM leukemia and -52.9% (active) in the test with MOLT-4 leukemia.

`c1cc(C2CCCCC2)ccc1-c1cnc2nonc2n1`: the growth is 8.16% (active) with SK-MEL-2 melanoma; 37.3% with EKVX NSCLC; 19.5% with SN12C renal; 29% with UO-31 renal; 15.6% in the test with TK-10 renal; 34.6% in the test with ACHN renal. Besides, the growth is 34.2% in the test on CAKI-1 renal, 9.62% (active) with A498 renal, 3.66% (active) in the test with CCRF-CEM leukemia and -5.4% (active) in the test with MOLT-4 leukemia.

For `COc1ccc2nc3ccccc3c(NCc3ccc(C)cc3)c2c1`, the growth was 70% with SK-MEL-2 melanoma; 35.2% in the test on EKVX NSCLC; 23.6% in the test on SN12C renal; 13.4% with UO-31 renal; 47% in the test on TK-10 renal; 16.3% with ACHN renal. For the same compound, the growth in the test with CAKI-1 renal was 26.2%; with A498 renal, -1.58% (active); with CCRF-CEM leukemia, 7.09% (active); in the test with MOLT-4 leukemia, 0.305% (active).

In the case of `CCC(=O)OCc1ccc(OC)cc1`, the growth in the test on SK-MEL-2 melanoma was 112%; with EKVX NSCLC, 107%; in the test with SN12C renal, 91%; with UO-31 renal, 82%; in the test on TK-10 renal, 107%; with ACHN renal, 103%. Moreover, the growth with CAKI-1 renal is 96.6%; with A498 renal, 144%; in the test on CCRF-CEM leukemia it was 99.4%; in the test on MOLT-4 leukemia, 95.3%.

As to `CS(=O)(=O)c1ccc(C(=O)N/N=C/c2cccc3ccccc23)cc1`, the growth was 47.7% with SK-MEL-2 melanoma; 87.4% with EKVX NSCLC; 87.4% in the test with SN12C renal; 78.5% with UO-31 renal; 85.1% with TK-10 renal; 98.5% in the test on ACHN renal. Also, the growth in the test on CAKI-1 renal is 67.2%; with A498 renal, 69.1%; in the test on CCRF-CEM leukemia it was 77.6%; in the test on MOLT-4 leukemia, 46.8%.

As for `c1ccc(-c2nnn(-c3ccccc3)n2)cc1`, the growth with SK-MEL-2 melanoma was 94.7%; in the test on EKVX NSCLC it was 93.2%; in the test on SN12C renal, 103%; with UO-31 renal, 81.3%; with TK-10 renal it was 147%; with ACHN renal, 105%. Besides, the growth was 92.9% in the test on CAKI-1 renal, 119% with A498 renal, 95.2% in the test with CCRF-CEM leukemia and 91.2% in the test on MOLT-4 leukemia.

Consider `CC(C)(C)c1nn(-c2ccccc2)c2c1C(=O)CSC(c1ccc3c(c1)OCO3)N2` (stereo not given), for which the growth with SK-MEL-2 melanoma is 101%; with EKVX NSCLC, 80.2%; in the test on SN12C renal, 91.3%; in the test on UO-31 renal, 74.8%; in the test on TK-10 renal, 103%; in the test with ACHN renal it was 107%. In addition, the growth in the test on CAKI-1 renal is 81.4%; with A498 renal, 113%; in the test with CCRF-CEM leukemia it was 98.1%; in the test with MOLT-4 leukemia, 86%.

As for `N/C(=N\OC(=O)c1ccccc1)C(Cc1ccccc1)C(=O)NOC(=O)c1ccccc1` (stereo not given), the growth with SK-MEL-2 melanoma was 89.7%; with EKVX NSCLC, 59.2%; in the test on SN12C renal, 68.8%; in the test on UO-31 renal, -59.5% (active); in the test with TK-10 renal it was 78.3%; in the test on ACHN renal it was 15.1%. Further, the growth in the test with CAKI-1 renal was -44.6% (active); in the test with A498 renal, 59.5%; in the test with CCRF-CEM leukemia, 9.98% (active); with MOLT-4 leukemia it was 35.2%.

In the case of `CCCCCCCCCCCC1=NC(C)(C)CN1CC(C)O` (stereo not given), the growth was 63.4% with SK-MEL-2 melanoma; 68.8% in the test on EKVX NSCLC; 69.8% in the test with SN12C renal; 47.6% in the test on UO-31 renal; 91.7% with TK-10 renal; 80.2% in the test with ACHN renal. Also, the growth is 69.8% in the test on CAKI-1 renal, 99.8% in the test with A498 renal, 25.5% in the test on CCRF-CEM leukemia and 25.4% in the test with MOLT-4 leukemia.

Consider `COc1ccc(C(=O)OC2C(OC3C(O)COC(O[C@H]4C[C@H]5[C@@H]6CC=C7C[C@@H](O)CC[C@]7(C)[C@H]6CC[C@]5(C)[C@H]4[C@H](C)C(=O)CCC(C)C)C3OC(=O)C(C)C)OCC(O)C2O)cc1` (stereo not given in full), for which the growth was -37.2% (active) in the test on SK-MEL-2 melanoma; 30.2% in the test with EKVX NSCLC; 57.3% in the test on SN12C renal; -15.2% (active) in the test on UO-31 renal; 8.54% (active) in the test on TK-10 renal; 36.6% in the test on ACHN renal. Further, the growth in the test on CAKI-1 renal is 3.21% (active); in the test on A498 renal it was -61.2% (active); in the test on CCRF-CEM leukemia, -21.8% (active); in the test on MOLT-4 leukemia, -34.8% (active).

As for `COc1ccc(C2NC(=O)c3cc4c(cc3N2)OCO4)cc1` (stereo not given), the growth was 10.5% with SK-MEL-2 melanoma; 58.1% in the test with EKVX NSCLC; 31.6% in the test on SN12C renal; 67.3% in the test on UO-31 renal; 52.8% in the test with TK-10 renal; 46.3% with ACHN renal. In addition, the growth in the test on CAKI-1 renal was 55.2%; in the test with A498 renal it was 8.76% (active); in the test on CCRF-CEM leukemia it was 14.8%; in the test on MOLT-4 leukemia, 16.5%.

Consider `COc1ccc(NC(=O)Cn2c(=O)sc3c(-c4ccc(Cl)cc4)cc(-c4ccc(Cl)cc4)nc32)cc1`, for which the growth in the test on SK-MEL-2 melanoma is 107%; with EKVX NSCLC, 95.4%; in the test with SN12C renal, 93.2%; in the test with UO-31 renal, 81.4%; in the test on TK-10 renal it was 97.3%; in the test with ACHN renal, 102%. For the same compound, the growth is 95.3% in the test on CAKI-1 renal, 129% in the test on A498 renal, 112% in the test with CCRF-CEM leukemia and 95% with MOLT-4 leukemia.

(Values after PubChem BioAssay (NCI).)
